The source made the active and inactive calls.
Columns and labels:
[1] = E. coli DRC41 culture turbidity changes, primary screen, E. coli filamentation inducer project, strain DRC41, OD650, 48 h (AID 1152);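 further: E. coli MC1000 strain DRC41 lacking acrAB efflux pump and sulA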; settings: E. coli DRC41 (acrAB sulA), higher = more signal, called active from +8 up or from −8 down
[2] = small-molecule binders of probe aLefty1, primary screen, biochemical, small-molecule microarray, 635/667 nm fluorescence (AID 1153); settings: higher = more signal;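 further: score merges spot fluorescence with signal-to-noise ratio from the scanned slide images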
[3] = PSAC antagonists in infected red cells, primary screen, cell-based, P. falciparum Indochina, OD700, 1 h (AID 1154); settings: P. falciparum Indochina infected RBC osmotic lysis, higher = more signal, called active from +8 up or from −8 down
[4] = PSAC antagonists in infected red cells, primary screen, cell-based, P. falciparum Indochina, OD700, 2 h (AID 1155);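 further: lysis reports solute entry through the parasite surface anion channel PSAC; channel blockers reduce lysis of infected cells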; settings: P. falciparum Indochina infected erythrocytes, osmotic lysis OD700; higher = more signal, called active from +8 up or from −8 down
[5] = osmotic lysis modulators in infected erythrocytes, primary screen, PSAC antagonist project, cell-based, P. falciparum Indochina, OD700, 3 h (AID 1156); settings: higher = more signal, called active from +8 up or from −8 down
[6] = PSAC antagonists in infected red cells, primary screen, cell-based, P. falciparum Indochina, OD700, 18 h (AID 1157); settings: P. falciparum Indochina infected erythrocytes, osmotic lysis OD700, 18 h; higher = more signal, called active from +8 up or from −8 down
[7] = modulators of S6 phosphorylation in cells, primary screen, cell-based, A549, cytoblot, luminescence, serum-stimulated (AID 1158); settings: A549 phospho-S6 cytoblot, 5 h, higher = more signal;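 further: serum-stimulated A549 lung adenocarcinoma cells; signal is phosphorylated S6 detected by cytoblot immunostaining with HRP secondary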
[8] = target: NADPH oxidase 2 (Homo sapiens) (UniProt P04839); test: NOX2-dependent H2O2 signal modulators, primary screen, NOX inhibitor project, cell-based, HEK293-NOX2, PMA-stimulated, Amplex Red fluorescence (AID 1159); settings: 45 min, higher = more signal, called active from +8 up or from −8 down; further: test concentration not given here
Chain of NADPH oxidase 2 (Homo sapiens) (P04839 whole entry, looked up): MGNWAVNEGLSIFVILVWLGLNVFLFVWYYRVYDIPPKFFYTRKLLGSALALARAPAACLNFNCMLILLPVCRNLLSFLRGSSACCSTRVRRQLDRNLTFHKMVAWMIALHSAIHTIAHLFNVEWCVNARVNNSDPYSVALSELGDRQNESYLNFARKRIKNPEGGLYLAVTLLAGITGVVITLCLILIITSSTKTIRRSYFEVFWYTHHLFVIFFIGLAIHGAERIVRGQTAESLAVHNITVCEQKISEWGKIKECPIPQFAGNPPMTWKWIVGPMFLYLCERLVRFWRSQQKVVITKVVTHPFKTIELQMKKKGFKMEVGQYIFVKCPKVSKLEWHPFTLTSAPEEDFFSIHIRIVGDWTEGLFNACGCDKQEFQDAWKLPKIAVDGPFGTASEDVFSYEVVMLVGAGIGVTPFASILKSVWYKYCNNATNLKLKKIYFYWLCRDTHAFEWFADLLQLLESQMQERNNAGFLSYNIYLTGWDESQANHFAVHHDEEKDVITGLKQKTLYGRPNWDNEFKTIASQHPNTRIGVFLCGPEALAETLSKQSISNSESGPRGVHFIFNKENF

[9] = target: NADPH oxidase 4 (Homo sapiens) (UniProt Q9NPH5); test: NOX4-dependent H2O2 signal modulators, primary screen, NOX inhibitor project, cell-based, HEK293-NOX4, tetracycline-induced, Amplex Red fluorescence (AID 1160); settings: 45 min, higher = more signal, called active from +8 up or from −8 down
Chain of NADPH oxidase 4 (Homo sapiens) (Q9NPH5 whole entry, looked up): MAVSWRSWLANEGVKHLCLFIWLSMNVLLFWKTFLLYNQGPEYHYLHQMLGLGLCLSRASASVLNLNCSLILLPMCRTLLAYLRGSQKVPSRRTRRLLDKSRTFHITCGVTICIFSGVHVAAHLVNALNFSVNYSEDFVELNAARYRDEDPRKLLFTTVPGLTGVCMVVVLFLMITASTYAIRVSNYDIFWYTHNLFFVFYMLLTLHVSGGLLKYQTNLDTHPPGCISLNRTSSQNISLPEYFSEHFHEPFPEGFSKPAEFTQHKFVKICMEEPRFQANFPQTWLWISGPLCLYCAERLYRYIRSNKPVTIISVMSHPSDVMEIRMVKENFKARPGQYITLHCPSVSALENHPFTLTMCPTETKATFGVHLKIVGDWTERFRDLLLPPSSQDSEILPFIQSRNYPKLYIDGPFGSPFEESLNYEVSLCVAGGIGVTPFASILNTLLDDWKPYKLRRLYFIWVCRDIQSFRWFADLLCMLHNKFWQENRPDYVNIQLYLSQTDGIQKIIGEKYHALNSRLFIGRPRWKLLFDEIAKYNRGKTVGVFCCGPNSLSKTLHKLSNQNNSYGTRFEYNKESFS

[10] = target: NADPH oxidase 5 (Homo sapiens) (UniProt Q96PH1); test: NOX5-dependent H2O2 signal modulators, primary screen, NOX inhibitor project, cell-based, HEK293-NOX5, Amplex Red fluorescence (AID 1161); settings: HEK293-NOX5, ionomycin, 45 min, higher = more signal
Chain of NADPH oxidase 5 (Homo sapiens) (Q96PH1 whole entry, looked up): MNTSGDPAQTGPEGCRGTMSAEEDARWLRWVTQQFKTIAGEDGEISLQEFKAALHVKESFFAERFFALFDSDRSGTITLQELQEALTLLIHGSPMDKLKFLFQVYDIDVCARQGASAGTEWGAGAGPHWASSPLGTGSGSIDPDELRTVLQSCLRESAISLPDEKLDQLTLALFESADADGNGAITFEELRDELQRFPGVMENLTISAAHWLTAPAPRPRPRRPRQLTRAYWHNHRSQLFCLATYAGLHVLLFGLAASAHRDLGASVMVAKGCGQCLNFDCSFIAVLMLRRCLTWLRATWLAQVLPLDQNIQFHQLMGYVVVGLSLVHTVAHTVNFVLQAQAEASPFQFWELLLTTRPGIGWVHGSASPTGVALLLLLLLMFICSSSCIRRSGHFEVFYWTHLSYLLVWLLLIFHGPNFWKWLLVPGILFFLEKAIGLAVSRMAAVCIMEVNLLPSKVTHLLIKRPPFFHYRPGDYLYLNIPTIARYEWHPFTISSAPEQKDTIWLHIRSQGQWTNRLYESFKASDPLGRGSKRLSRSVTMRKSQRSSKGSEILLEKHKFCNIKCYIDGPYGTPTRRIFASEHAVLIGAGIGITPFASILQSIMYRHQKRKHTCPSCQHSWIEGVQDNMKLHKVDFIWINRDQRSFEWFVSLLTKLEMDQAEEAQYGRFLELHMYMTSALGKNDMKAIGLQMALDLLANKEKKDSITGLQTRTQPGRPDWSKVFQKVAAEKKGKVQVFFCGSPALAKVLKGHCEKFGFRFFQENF

Compound | z-score [1] | composite z-score [2] | z-score [3] | z-score [4] | z-score [5] | z-score [6] | z-score [7] | z-score [8] | z-score [9] | z-score [10]
C=CCC(OC(C)=O)[C@@H]1[C@@H](N(Cc2ccc(-c3cccc(C(F)(F)F)c3)o2)C(=O)c2ccc(C)cc2)c2cc(OCCCO)ccc2N1C(=O)c1ccc2ccccc2c1 (stereo not given in full) | 1.86 (inactive) | -0.147 | 2.37 (inactive) | -0.0931 (inactive) | 0.0854 (inactive) | -0.109 (inactive) | -0.494 | -0.401 (inactive) | 0.713 (inactive) | 1.79
CCCNC(=O)[C@@H]1c2ccccc2C(=O)N(C(C)C)[C@H]1c1ccc(CO)cc1 | 0.737 (inactive) | 0.202 | 1.67 (inactive) | -0.1 (inactive) | 0.21 (inactive) | -0.21 (inactive) | -0.0878 | 0.162 (inactive) | 0.514 (inactive) | -0.0547
COc1cc(OC)c(C(O)C2C=CC3C(=O)N(C)C(=O)C3N2NC(=O)OC(C)(C)C)cc1Br (stereo not given) | -0.36 (inactive) | 0.524 | 1.24 (inactive) | 1.18 (inactive) | -0.285 (inactive) | 1.07 (inactive) | -0.92 | 0.224 (inactive) | -3.59 (inactive) | 0.576
CC1CC/C=C\[C@H]2OC34C=CCN(C(C)C)C(=O)[C@H]3N(CCCCCCO)C(=O)[C@@H]4C2C(=O)O1 (stereo not given in full) | 3.07 (inactive) | -0.45 | 0.719 (inactive) | 0.259 (inactive) | -0.987 (inactive) | -0.751 (inactive) | 1.26 | 0.882 (inactive) | 0.119 (inactive) | 2.1
CCOC(=O)C[C@H]1[C@H](OC(=O)c2ccccc2-c2ccccc2)[C@@H](NC(=O)c2ccc(-c3ccccc3)cc2)c2cc(OCCCO)ccc2N1C(=O)c1ccc2ccccc2n1 | -0.485 (inactive) | -0.28 | 2.14 (inactive) | -0.0352 (inactive) | -0.708 (inactive) | 0.232 (inactive) | -0.0653 | 0.724 (inactive) | 0.964 (inactive) | 1.24
COc1ccc(C#Cc2ccc3c(c2)[C@]2(C(=O)N3)[C@H](c3ccc(O)cc3)N3[C@H](c4ccccc4)[C@H](c4ccccc4)OC(=O)[C@H]3[C@@H]2C(=O)O)cc1 | 1.09 (inactive) | 0.948 | -1.12 (inactive) | -1.32 (inactive) | -8.12 (active) | -2.53 (inactive) | 2.76 | 0.397 (inactive) | -2.46 (inactive) | 0.00974
CN1C(=O)C2C=CC(C(O)c3ccc(F)cc3)N(Nc3ccccc3)C2C1=O (stereo not given) | -1.69 (inactive) | 0.0711 | 1.24 (inactive) | 1.05 (inactive) | 1.45 (inactive) | 0.582 (inactive) | -0.85 | -1.41 (inactive) | -3.79 (inactive) | -3.17
COC(=O)[C@@]1(Cc2ccc(OC)cc2)[C@H]2c3cc(C(=O)N(C)C)n(CCO)c3C[C@H]2CN1C(=O)c1ccccc1 | -1.2 (inactive) | 0.564 | 0.845 (inactive) | 0.145 (inactive) | 0.0732 (inactive) | 0.446 (inactive) | -0.775 | 0.331 (inactive) | -1.49 (inactive) | -1.91
CN(C)CCCNC(=O)[C@@H]1c2ccccc2C(=O)N(Cc2ccccc2Cl)[C@H]1c1ccc(CO)cc1 | 0.681 (inactive) | 0.022 | 3.77 (inactive) | 0.603 (inactive) | 1.68 (inactive) | 0.599 (inactive) | 0.517 | 0.277 (inactive) | 0.691 (inactive) | -0.0877
CC(C)OC(=O)C=C1C[C@@H](c2ccc(C(F)(F)F)cc2)O[C@@H](c2ccc(C(F)(F)F)cc2)O1 | 0.609 (inactive) | -0.0954 | 2.79 (inactive) | -0.301 (inactive) | -0.101 (inactive) | -1.05 (inactive) | 0.569 | 0.283 (inactive) | -0.175 (inactive) | -0.0582
C=CCOC(=O)[C@H]1[C@@H]2C(=O)O[C@@H](c3ccccc3)[C@@H](c3ccccc3)N2[C@@H](c2ccc(OCCOC(=O)[C@H]3C[C@H]4C(=O)N[C@@H](CC(C)C)C(=O)N4[C@H]3c3cccc(OCCO)c3)cc2)[C@]12C(=O)Nc1ccc(I)cc12 | -0.811 (inactive) | -0.33 | 2.5 (inactive) | 1.3 (inactive) | 0.844 (inactive) | 0.963 (inactive) | 0.547 | 1.35 (inactive) | 1.6 (inactive) | 1.14
CC(C)[Si](C#C[Si](C(C)C)(C(C)C)C(C)C)(O[C@H](C)c1cn([C@H](CO)Cc2ccccc2)nn1)C(C)C | 2.09 (inactive) | -0.212 | 0.532 (inactive) | 0.655 (inactive) | -0.116 (inactive) | 0.359 (inactive) | 0.479 | -1.96 (inactive) | 0.188 (inactive) | 0.0884
CN1C(=O)C2C=CC(C(O)c3cccc4ccccc34)N(N3CCCCC3)C2C1=O (stereo not given) | -1.57 (inactive) | -0.0798 | 0.669 (inactive) | 0.958 (inactive) | -0.284 (inactive) | 0.878 (inactive) | -1.32 | -0.671 (inactive) | -1.97 (inactive) | -0.766
COc1ccc(-c2nc(-c3ccccc3)c3c(c2C)CO[Si]3(C(C)C)C(C)C)cn1 | -1.41 (inactive) | 0.0816 | 0.574 (inactive) | -0.0994 (inactive) | -0.566 (inactive) | -0.278 (inactive) | -0.0095 | -0.783 (inactive) | 0.386 (inactive) | -1.54
O=C1N(Cc2ccccc2)c2ccccc2[C@@H]2OC(c3ccc(OCCCO)cc3)=N[C@]12Cc1ccccc1 | 0.65 (inactive) | -0.0896 | 29.4 (active) | 26.1 (active) | 4.66 (inactive) | 2.38 (inactive) | 0.724 | -1.08 (inactive) | -0.653 (inactive) | -2.11
CCOC(=O)[C@H]1[C@@H]2C(=O)N3CCC[C@H]3[C@H](O[Si](C(C)C)(C(C)C)C(C)C)[C@H]2C=C2CCN(S(=O)(=O)c3ccc(C)cc3)C[C@H]21 | -1.12 (inactive) | -0.202 | 5.55 (inactive) | 1.24 (inactive) | 0.216 (inactive) | 1.02 (inactive) | 0.582 | 0.163 (inactive) | -0.264 (inactive) | 1.69
C[C@@H]1ON(c2ccc(C(=O)OC(C)(C)C)cc2)[C@H](c2ccc(O)cc2)[C@H]1C(=O)N1C(=O)OC[C@H]1Cc1ccccc1 | -0.476 (inactive) | 0.119 | 3.71 (inactive) | 0.709 (inactive) | -0.348 (inactive) | 0.87 (inactive) | 0.363 | -0.394 (inactive) | -0.43 (inactive) | -0.209
CCCNC(=O)[C@@]1(c2ccc([N+](=O)[O-])cc2)CC(=O)N(C2CCCCC2)[C@@H]1c1ccc(CO)cc1 | 0.774 (inactive) | 0.062 | 2.1 (inactive) | 1.01 (inactive) | 1.21 (inactive) | 0.988 (inactive) | -0.002 | 0.325 (inactive) | 0.901 (inactive) | 0.877
C=CCNC(=O)[C@@H]1[C@H]2C(=O)O[C@H](c3ccccc3)[C@H](c3ccccc3)N2[C@H](c2ccc(O)cc2)[C@@]12C(=O)N(C(=O)OCCOC)c1ccc(C#CC3(O)CCCCCC3)cc12 | 2.23 (inactive) | -0.639 | 0.776 (inactive) | -0.353 (inactive) | 0.469 (inactive) | 0.682 (inactive) | 0.305 | -0.00516 (inactive) | 0.395 (inactive) | 0.849
O=C1NC(=O)C2C1C=CC(C(O)c1ccco1)N2Nc1ccccn1 (stereo not given) | -1.23 (inactive) | -0.145 | -0.379 (inactive) | 0.74 (inactive) | -0.314 (inactive) | 0.581 (inactive) | -1.19 | -1.35 (inactive) | -2.89 (inactive) | -1.78
C=C(/C(=C/C[C@H](OC(C)=O)c1cccc(OCCO)c1)c1cnc2ccccc2c1)C(C)C | -0.0902 (inactive) | -0.0141 | 18.7 (active) | 3.44 (inactive) | 1.67 (inactive) | 1.12 (inactive) | -0.343 | 0.175 (inactive) | -0.456 (inactive) | -0.923
C#CCN([C@@H](Cc1ccc(O)cc1)C(=O)OC)[C@@H](/C=C/C1CC1)[C@H](O)Cc1ccccc1 | -1.08 (inactive) | -0.294 | 3.41 (inactive) | 0.761 (inactive) | -0.824 (inactive) | 0.353 (inactive) | -0.839 | 0.544 (inactive) | -0.606 (inactive) | -1.58
C=CCC(OC(C)=O)[C@@H]1[C@@H](N(Cc2ccc(-c3ccccc3)cc2)C(=O)Cc2ccc(F)cc2)c2cc(OCCCO)ccc2N1C(=O)Cc1ccc(OC)cc1 (stereo not given in full) | 0.246 (inactive) | 0.106 | 3.94 (inactive) | 0.477 (inactive) | -0.407 (inactive) | 0.259 (inactive) | -0.152 | 0.0982 (inactive) | 0.675 (inactive) | 1.67
O=C1OCC=C[C@H]2OC34C=CCN(c5ccc(Cl)cc5)C(=O)[C@H]3N(CCO)C(=O)[C@@H]4[C@@H]12 (stereo not given in full) | -0.367 (inactive) | -0.147 | 0.506 (inactive) | 0.0971 (inactive) | 0.111 (inactive) | 0.403 (inactive) | -0.677 | 1.12 (inactive) | 0.908 (inactive) | 1.31
CN(C)CCCNC(=O)[C@@]1(C)c2ccccc2C(=O)N(Cc2ccccc2)[C@H]1c1ccc(CO)cc1 | -0.074 (inactive) | -0.146 | 2.17 (inactive) | 0.426 (inactive) | 1.32 (inactive) | 0.377 (inactive) | -0.142 | 0.42 (inactive) | -1.25 (inactive) | 0.6
